According to the OligoGym collection:

Legend:
Test in all cases: pooled miR-30 sensor sort-seq; sequence = guide strand
Settings in all cases: shRNA
SC5DL = target: SC5DL
SASH1 = target: SASH1
SASH3 = target: SASH3
SCAF4 = target: SCAF4
SCGB1D4 = target: SCGB1D4
SEC62 = target: SEC62
SEC61B = target: SEC61B
SEC22B = target: SEC22B
SEC11C = target: SEC11C
Further: reference of the scale not given here.

TATATGGTAAGGTAGACTCTGA gave a sensor-assay potency score (higher = more potent) (SC5DL) of -0.406.

Work on AAGACTAATAGCTTGTCGGAAG yielded a sensor-assay potency score (higher = more potent) (SC5DL) of -1.

TTACTATGTATCTTGACTGTAT was tested, and the sensor-assay potency score (higher = more potent) (SC5DL) was 0.237.

TAGATGAACTTGAACGTGCCGA gave a sensor-assay potency score (higher = more potent) (SASH1) of 0.105.

With TTTCGTAGCATCCTGAGTCTCG the sensor-assay potency score (higher = more potent) (SASH1) was 0.799.

Work on TTATTAAGCACAATGATTCTTA yielded a sensor-assay potency score (higher = more potent) (SC5DL) of -0.0651.

TATCATTATCATACCAACGTTG was tested, and the sensor-assay potency score (higher = more potent) (SC5DL) was -0.725.

TTTTAGACTGACCTGAAACATT gave a sensor-assay potency score (higher = more potent) (SASH3) of -1.36.

TTGACCATCTGTAATCAGCCTT gave a sensor-assay potency score (higher = more potent) (SASH3) of 0.123.

TCTACCTGAATTGAACTGCTGC gave a sensor-assay potency score (higher = more potent) (SCAF4) of 0.449.

With TAAAAAAATAGTAATCTGCAAC the sensor-assay potency score (higher = more potent) (SC5DL) was -0.802.

TAGTACTGCAAACACTTGCAGT showed a sensor-assay potency score (higher = more potent) (SCAF4) of -0.842.

Sequence TAGTTGTCAATTTCTGAGGTTC has a sensor-assay potency score (higher = more potent) (SASH1) of -0.0207.

For TAACTGAGCTGTGATAGCCTGA, the sensor-assay potency score (higher = more potent) (SCAF4) was -0.339.

For TTGACCATCATCATTAGCTGAA, the sensor-assay potency score (higher = more potent) (SASH1) was 0.388.

Work on TAGTCCAGCAGCAGCTCGGCGG yielded a sensor-assay potency score (higher = more potent) (SASH3) of -1.4.

Sequence TAGCTTTTACCAAAGTTCCTGG has a sensor-assay potency score (higher = more potent) (SASH3) of -0.621.

TTGAAGTCTTCCAGTGTCTGGT gave a sensor-assay potency score (higher = more potent) (SASH3) of 0.225.

TAACTCTTGAGTCTGTTACTTT was tested, and the sensor-assay potency score (higher = more potent) (SASH1) was -0.488.

In the case of TAGGGTTTTTAGACTGACCTGA, the sensor-assay potency score (higher = more potent) (SASH3) is reported as 0.692.

TTGAGCAGGAGGGTGGATGTGT was tested, and the sensor-assay potency score (higher = more potent) (SASH3) was -0.276.

TTGAAGAATTAACCATTCCTGA was tested, and the sensor-assay potency score (higher = more potent) (SC5DL) was -0.422.

For TTGGCAAAATCCTTGAAGCTGC, the sensor-assay potency score (higher = more potent) (SASH3) was -0.67.

ATTAAGTTTGGCAACTTGGAGG gave a sensor-assay potency score (higher = more potent) (SCGB1D4) of -1.05.

TTATGTACAGAATACACTTTAC showed a sensor-assay potency score (higher = more potent) (SEC62) of -1.09.

ATAACCAATACTGGAACAGGGC was tested, and the sensor-assay potency score (higher = more potent) (SEC61B) was -0.892.

In the case of TAGAATCGCCACATCCCCCCGG, the sensor-assay potency score (higher = more potent) (SEC61B) is reported as -0.342.

Work on ATCTTCTGTGTAGAATCGCCAC yielded a sensor-assay potency score (higher = more potent) (SEC61B) of -0.702.

In the case of TAGCCTTTGAATCCAATGCTGA, the sensor-assay potency score (higher = more potent) (SEC22B) is reported as -0.568.

In the case of TATGTCTTTATCATATTTCATT, the sensor-assay potency score (higher = more potent) (SEC62) is reported as -1.38.

With TGAACTATTGGAATGTCTCGTC the sensor-assay potency score (higher = more potent) (SEC11C) was 0.149.

TTCTGTGTAGAATCGCCACATC was tested, and the sensor-assay potency score (higher = more potent) (SEC61B) was -0.647.

TTCTATAAAATGAAGGACCGAA was tested, and the sensor-assay potency score (higher = more potent) (SEC62) was -0.0759.

TCAATGTAGAGCTTCTTGGTTT showed a sensor-assay potency score (higher = more potent) (SEC22B) of -0.305.

For TTCATTTTCAGGACATCTCTTT, the sensor-assay potency score (higher = more potent) (SEC22B) was 0.0656.

Work on TTACTCTGTGAACTATTGGAAT yielded a sensor-assay potency score (higher = more potent) (SEC11C) of -1.07.

With TTGGATTCTAATACACATCTCT the sensor-assay potency score (higher = more potent) (SEC22B) was 0.391.

With TAGTCAACCACAGACTCCCTGG the sensor-assay potency score (higher = more potent) (SEC62) was -0.485.

Sequence TTTCAGGACATCTCTTTTCTTG has a sensor-assay potency score (higher = more potent) (SEC22B) of -0.395.

Work on TAATATAATTCACTTACCCTAA yielded a sensor-assay potency score (higher = more potent) (SEC22B) of -0.417.

Sequence TAGTCATTCATTATTATGGTGA has a sensor-assay potency score (higher = more potent) (SEC11C) of -0.647.

TCGAGCACAACTGTCAATGTAG gave a sensor-assay potency score (higher = more potent) (SEC22B) of 0.24.

Work on ATGTGCAACATAAATACAGAAG yielded a sensor-assay potency score (higher = more potent) (SEC61B) of -1.59.

TAAAACAGCAAGCTTACAGAAA gave a sensor-assay potency score (higher = more potent) (SEC61B) of -1.05.

For TTGTTGGACAGTTGAATCGAAG, the sensor-assay potency score (higher = more potent) (SEC62) was -1.44.

With TGACTTTTCCTCACTGTCGGAC the sensor-assay potency score (higher = more potent) (SEC62) was -0.575.

With TGCAACATAAATACAGAAGCGA the sensor-assay potency score (higher = more potent) (SEC61B) was -0.661.

TTCTAATACACATCTCTGTGAG showed a sensor-assay potency score (higher = more potent) (SEC22B) of 0.118.

In the case of TAAAACCTGGTAATAGAGCTGG, the sensor-assay potency score (higher = more potent) (SEC11C) is reported as -0.222.

TGGAACAGGGCCAACTTTGAGC was tested, and the sensor-assay potency score (higher = more potent) (SEC61B) was -1.17.

Work on TAAAGCTTCCTCTCCTTTCTTG yielded a sensor-assay potency score (higher = more potent) (SEC62) of 0.192.

Sequence TTTAAGTCTGCTTTTGGTCCTT has a sensor-assay potency score (higher = more potent) (SEC62) of 0.441.

TAAATAAAGCTTCCTCTCCTTT was tested, and the sensor-assay potency score (higher = more potent) (SEC62) was -0.505.

TTTGTTGGACAGTTGAATCGAA showed a sensor-assay potency score (higher = more potent) (SEC62) of 0.088.

TTCAATATGGTAATCAGCCAAC gave a sensor-assay potency score (higher = more potent) (SEC62) of -1.13.

Sequence TCGTTGTAACACTTCTTCGATA has a sensor-assay potency score (higher = more potent) (SEC22B) of -1.15.

In the case of AAATGTGCAACATAAATACAGA, the sensor-assay potency score (higher = more potent) (SEC61B) is reported as -1.05.

Work on TTTCCTGAAAATATACACCTAC yielded a sensor-assay potency score (higher = more potent) (SEC22B) of 0.224.

TCTTCTGTGTAGAATCGCCACA showed a sensor-assay potency score (higher = more potent) (SEC61B) of -0.746.

TTCCTCTGCCGGACAGTGGATC was tested, and the sensor-assay potency score (higher = more potent) (SEC61B) was -1.27.
